Source: PubChem BioAssay AID588492 (Sanford-Burnham Center for Chemical Genomics, 2011)
The whole screen tested about 360,000 compounds, of which about 2,300 (0.64%) were called active.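 Rule for the calls: active = compounds giving at least 50% protection of heart cells from peroxide-induced death in the single-dose screen, raw or plate-pattern-corrected value; inactive = the rest.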 What follows is part of a selection rich in actives, with near analogues and random picks from the rest.

Assay: cardioprotection against H2O2-induced cell death, primary screen, uHTS, H9c2 cells, ATPLite luminescence (AID 588492);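 note: 0% = DMSO wells with peroxide and 100% = DMSO wells without peroxide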
Conditions: H9c2 cardiomyocytes, H2O2 injury protection, 2 h, at 20 µM, stronger effect = higher value

Structure (SMILES)	protection from H2O2 cell death
CCCn1c(N)c(C(=O)CSc2nnc(-c3cccnc3)n2-c2ccc(C)cc2C)c(=O)[nH]c1=O	22.9% (inactive)
COC(=O)NNC(=O)C1CCC(C)CC1 (stereo not given)	-10% (inactive)
COc1ccc(CC(=O)N/N=C(\C)c2ccccn2)cc1	89.5% (active)
Cc1cc(O)ccc1NC1=CC(=O)CC(C)(C)C1	-13.4% (inactive)
CCOC(=O)c1cnc(-n2nc(C)cc2C)nc1NNc1cc(C)nc(-c2ccccc2)n1	78.5% (active)
CN(C)CCN1CCN(c2cc(-c3cccc(Cl)c3)nc3ccnn23)CC1	19.8% (inactive)
COc1ccc(S(=O)(=O)N2CCN(c3cnccn3)CC2)cc1	-1.4% (inactive)
CC1(C(=O)NCC2CCOCC2)Cc2c(-c3cccc(C(N)=O)c3)ccnc2O1 (stereo not given)	9.5% (inactive)
CCOC(=O)Cn1c(O)c(N=NC(=O)CNC(=O)Cc2ccccc2)c2ccccc21	6.8% (inactive)
Cc1ccc(/C=N/NC(=O)C2=NNC(c3ccccc3)(c3ccccc3)C2)c(O)c1	60.3% (active)
CCSc1nc(-c2ccc(OC)cc2)cc(-c2ccc(OC)cc2)c1C#N	-1% (inactive)
Cn1c(C(=O)NCCN2CCc3ccccc3C2)cc2c(=O)[nH]c3ccccc3c21	19.2% (inactive)
O=S(=O)(Nc1ccccn1)c1cccc(S(=O)(=O)c2ccc(Cl)cc2)c1	-4.1% (inactive)
Cc1nc(N2CCN(c3ccccn3)CC2)c2c(C)c(C(=O)Nc3ccc(F)c(Cl)c3)sc2n1	31.9% (inactive)
COc1ccc(S(=O)(=O)NC(=O)C2(C)CCN2C(=O)COc2ccc(Cl)cc2)cc1 (stereo not given)	5.6% (inactive)
CC(C)c1nnc(NC(=O)C2CC(=O)N(CCc3ccc(F)cc3)C2)s1 (stereo not given)	-4.8% (inactive)
O=C(O)Cn1c(Cc2ccccc2)nc2ccccc21	11.1% (inactive)
Cc1cc(-n2nc(C)cc2C)n2ncc(-c3ccccc3)c2n1	14.3% (inactive)
CC(C)C(=O)N1CCN(c2nc(-c3ccccc3)c3c(c2C#N)CC(C)(C)OC3)CC1	15.1% (inactive)
N#C/C(=C\c1ccc(O)c(O)c1)C(=O)NCc1ccccc1	55.9% (active)

Structure (SMILES)	protection from H2O2 cell death
COCCNC(=O)/C(C#N)=C/c1cccc(OCc2ccccc2)c1	32.1% (inactive)
CCn1c(SC(C)C(=O)Nc2ccc(N3CCOCC3)cc2)nnc1-c1ccco1 (stereo not given)	-3.9% (inactive)
CCc1ccc(-c2nc(SCC(=O)NC3CCCC3)n[nH]2)cc1	-11.6% (inactive)
Cc1nc(C)c(-c2nnc(-c3cccc(S(=O)(=O)N(C)C)c3)o2)cc1C(=O)NN	-1.4% (inactive)
c1ccc(-c2cc(-c3nnc4sc(-c5ccccn5)nn34)[nH]n2)cc1	63.3% (active)
Cc1ccc(S(=O)(=O)NCC2CCC(C(=O)N3CCOCC3)CC2)cc1 (stereo not given)	3.4% (inactive)
O=C(Nc1ccc(Cl)cc1)c1csc([C@H]2C[C@H](O)[C@@H](CO)O2)n1	-8.3% (inactive)
C=CCn1c(-c2ccc(Cl)cc2)ccc(C#N)c1=O	-10% (inactive)
CCc1nc2ccc(C(=O)NCCNC(C)=O)cn2c1N(CC)Cc1cccc(Br)c1	4.8% (inactive)
CCN(CC(=O)Nc1ccc2c(c1)OCO2)S(=O)(=O)c1ccccc1	-7.6% (inactive)
O=C(NC(=O)N1CCSCC1)c1c(Cl)cccc1Cl	4.6% (inactive)
COc1ccc(OC)c(CN2C(=O)CCC2(C)C(=O)NC2CCCCCC2)c1 (stereo not given)	1.4% (inactive)
COC(=O)c1cc(CNC(=O)CC(C)c2ccccc2)ccc1OC (stereo not given)	9.7% (inactive)
C[C@H]1Cn2cnc(C(=O)N[C@@H](Cc3c[nH]c4ccccc34)C(=O)OC(C)(C)C)c2C(=O)N1	99.5% (active)
COC(=O)CN(c1cccc(C(C)=O)c1)S(C)(=O)=O	-1% (inactive)
Cc1cc(C(=O)N/N=C/c2cc([N+](=O)[O-])cc(C)c2O)n[nH]1	58.2% (active)
O=C(CCN1CCCCC1)Nc1ccc(F)c(F)c1	0.6% (inactive)
CSCCC(c1nnnn1Cc1ccccc1)N1CCN(C/C=C/c2ccccc2)CC1 (stereo not given)	-2% (inactive)
CCC(C)(C)NC(=O)C(c1ccccn1)N(C(=O)c1csnn1)c1ccccc1 (stereo not given)	1.1% (inactive)
Cc1cccc(NC(=S)NCCc2ccc(Cl)cc2)c1C	-6.5% (inactive)

Structure (SMILES)	protection from H2O2 cell death
Nc1scc(-c2ccncc2)c1Cl	-2.7% (inactive)
O=C1OC[C@@H]2CCCN2C(=O)[C@H](CC(=O)N(CCO)Cc2ccccc2)C/C=C\CC[C@@H]1Cc1ccc(F)cc1	2.9% (inactive)
COc1ccc(NS(=O)(=O)c2ccc(C)c(C(=O)NCC(c3cccs3)N3CCOCC3)c2)cc1 (stereo not given)	-1.3% (inactive)
Oc1c(Cl)cc(Cl)cc1/C=N/c1ncn[nH]1	26.3% (inactive)
COc1ccc(S(=O)(=O)N2CCCCCC2)cc1NC(=O)Cc1ccc(OC)c(OC)c1	4% (inactive)
CCC(CC)C(=O)Nc1c2c(nn1-c1ccc(C)cc1)CS(=O)(=O)C2	-4.5% (inactive)
CN(C)c1nc(NN)nc(Nc2ccc(F)cc2)n1	-2.7% (inactive)
S=c1ccc2ccccc2[nH]1	4.8% (inactive)
CCN(CC)c1ccc(C(=O)NNC(=O)CCc2nc3ccccc3c(=O)[nH]2)cc1	56.2% (active)
CCOc1ccc(-c2ccc(SCC(=O)N3CCOCC3)nn2)cc1	-13.9% (inactive)
Cc1cccc(NC(=O)N2CCCCCC2)c1C	-0.5% (inactive)
O=C(N/N=C/c1cccc2cccnc12)[C@H]1C[C@@H]1c1ccccc1	84.8% (active)
COc1cccc(CNC(=O)C2CC(=O)N(C3CCCCCCC3)C2)c1 (stereo not given)	-0.1% (inactive)
O=C(COC(=O)c1ccc(S(=O)(=O)N2CCCCCC2)cc1)Nc1ccccc1C(F)(F)F	2.5% (inactive)
Cn1nc([N+](=O)[O-])nc1Sc1ccc(C(C)(C)C)cc1	-11.1% (inactive)
COc1ccc(-c2ccc3[nH]c4c(c3c2)CCN2C[C@H]3[C@H](C)ON(C)[C@H]3C[C@@H]42)cc1	54.5% (active)
CCCCNC(=O)C(C)N(CCN(C)C)C(=O)CCCCCN1C(=O)NC(c2ccc(Cl)cc2)C(C(=O)OCc2ccccc2)=C1C (stereo not given)	-27% (inactive)
COc1ccc(CNC(=O)/C(C#N)=C/c2cccc(OC)c2OC)cc1	1.5% (inactive)
COc1ccc(OC)c(Nc2nc(-c3ccc(O)c(O)c3)cs2)c1	52% (active)
C[C@@H]1CC[C@]2(O[C@@H](CCO)C[C@H](O)[C@H]2O)O1	-5.8% (inactive)
